What all share (assay): qHTS profiling for inhibitors of Plasmodium falciparum proliferation (AID 504749); also: nearly all actives have a fitted effect of over 60% in size
Holding throughout (conditions): P. falciparum in erythrocytes, SYBR Green DNA, 72 h; series mostly up to 28.7 µM
In general terms: Quantitative high-throughput screening tests each substance at several concentrations.

One assay concerns CP286. The method in brief: (§1)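 Quantitative HTS: compounds pinned into medium, infected erythrocytes added (0.3% parasitemia, 2.5% hematocrit), 72 h culture at 37 C under 5% CO2. Saponin/Triton lysis with SYBR Green I, overnight RT, then fluorescence read.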
The next assay relates to CP291. The method in brief: as §1
In a further assay the test system is CP297. The procedure, abridged: as §1
A further assay concerns CP305. The method in brief: as §1
In the next assay the test system is CP315. The procedure, abridged:
as §1

The test system of a further assay is CP325. The method in brief:
as §1

A further assay concerns CP329. The procedure, abridged: as §1
In another assay the test system is DFO2036. The procedure, abridged:
as §1

The test system of another assay is DIV14. The procedure, abridged:
as §1

A further assay deals with CP335. The method in brief: as §1

Each structure is given as a SMILES string. Inconclusive results are not listed. The source made the active and inactive calls. Calls follow the shape of the dose curve; as a rule, active = well fitted inhibition curve with a large enough effect; inconclusive = small, poorly fitted or top-dose-only effect; inactive = flat fitted curve, though single readings scatter.
Potency is read from the fitted curve at half-maximal effect.

In the case of `Oc1ccc(Cl)cc1`, the Potency result with CP286, in the assay with CP291, with CP297, in the assay on CP305, with CP315 and in the assay on CP325 was “inactive” in each case. Moreover, the Potency entry with CP329, in the assay on DFO2036 and in the assay on DIV14 was “inactive” in each case.

Turning to `Cc1ncsc1CCCl`, the Potency result in the assay on CP286, in the assay with CP297, with CP305, in the assay on CP315, in the assay with CP325 and in the assay on CP329 was “inactive” throughout. Further, the Potency result in the assay with CP335, in the assay on DFO2036 and in the assay with DIV14 was “inactive” each time.

Take `CC(C)(C)NCC(O)c1ccccc1Cl` (centres undefined): the Potency result in the assay on CP286, in the assay with CP291, with CP305, with CP315, in the assay on CP325 and in the assay with CP329 was “inactive” each time. The Potency entry with DFO2036 was “inactive”. The Potency in the assay with CP297 is 13.5 µM (active); with DIV14, 8.49 µM (active).

`Clc1ccc(C(c2ccc(Cl)cc2)C(Cl)(Cl)Cl)cc1`: the Potency entry with CP286, in the assay on CP291, in the assay on CP305, with CP315, with CP325 and in the assay with CP329 was “inactive” in each case. Also, the Potency result with CP335 and in the assay with DFO2036 was “inactive” in each case.

In the case of `O=P1(N(CCCl)CCCl)NCCCO1` (centres undefined), the Potency result in the assay on CP286, in the assay with CP291, in the assay with CP297, with CP305, in the assay with CP315 and in the assay on CP325 was “inactive” in each case. Also, the Potency entry with CP329, in the assay with CP335, in the assay with DFO2036 and with DIV14 was “inactive” each time.

Turning to `COP(=S)(OC)Oc1ccc(SC)c(C)c1`, the Potency entry with CP286, with CP297, with CP305, with CP315, in the assay on CP325 and in the assay with CP329 was “inactive” each time. Besides, the Potency entry in the assay with CP335, in the assay with DFO2036 and with DIV14 was “inactive” throughout.

Take `COC(=O)C(c1ccccc1)C1CCCCN1` (centres undefined): the Potency entry with CP286, with CP297, with CP305, in the assay on CP315, in the assay on CP325 and in the assay with CP329 was “inactive” in each case. In addition, the Potency entry in the assay with CP335 and with DFO2036 was “inactive” in each case.

For the molecule `C=C(C)[C@H]1CN[C@H](C(=O)O)[C@H]1CC(=O)O`, the Potency entry with CP286, in the assay on CP291, with CP305, in the assay on CP315, in the assay with CP325 and with CP329 was “inactive” each time. The Potency result in the assay with DFO2036 and in the assay on DIV14 was “inactive” throughout.

In the case of `CC(C)(C)NCC(O)c1cc(Cl)c(N)c(C(F)(F)F)c1` (centres undefined), the Potency in the assay with CP297 is 15.1 µM (active); in the assay on DFO2036, 5.01 µM (active); in the assay on DIV14, 6.01 µM (active). In addition, the Potency entry in the assay with CP315 and with CP329 was “inactive” in each case.

Regarding `C[C@]12CCC(=O)C=C1CC[C@@H]1[C@@H]2CC[C@]2(C)C(=O)CC[C@@H]12`, the Potency result in the assay on CP286, in the assay with CP291, in the assay on CP297, with CP305, in the assay with CP315 and in the assay on CP325 was “inactive” each time. The Potency entry with CP329, with CP335, in the assay with DFO2036 and in the assay with DIV14 was “inactive” throughout.

`CCC1(CC)C(=O)C=CNC1=O`: the Potency entry in the assay on CP286, in the assay with CP291, with CP297, in the assay with CP305, in the assay with CP315 and in the assay on CP325 was “inactive” throughout. Also, the Potency entry with CP329, with CP335, with DFO2036 and in the assay with DIV14 was “inactive” each time.

Regarding `NNc1ccccc1`, the Potency entry in the assay with CP286, in the assay on CP297, in the assay on CP305, with CP325, with CP329 and in the assay with CP335 was “inactive” each time. For the same molecule, the Potency result in the assay on DFO2036 and with DIV14 was “inactive” throughout.

As to `CCCCCCCCCC(=O)O[C@H]1CC[C@H]2[C@@H]3CCC4=CC(=O)CC[C@@H]4[C@H]3CC[C@]12C`, the Potency result in the assay with CP291, with CP297, in the assay on CP305, in the assay on CP315, in the assay with CP325 and in the assay with CP329 was “inactive” in each case. The Potency entry in the assay with CP335, with DFO2036 and with DIV14 was “inactive” throughout.

Regarding `O=C(N/N=C/c1ccc([N+](=O)[O-])o1)c1cc([N+](=O)[O-])cc([N+](=O)[O-])c1O`, in the assay with DFO2036, the Potency was 3.98 µM (active). In the assay with DIV14, the Potency entry was “inactive”.

On to `CCOP(=S)(OCC)Oc1ccc2c(C)c(Cl)c(=O)oc2c1`, for which the Potency with CP286 is 10 µM (active). Besides, the Potency entry in the assay on CP315 and in the assay with DIV14 was “inactive” in each case.

As to `COc1ccc2c(c1OC)C(=O)O[C@H]2[C@@H]1c2cc3c(cc2CCN1C)OCO3`, the Potency entry with CP291, with CP297, in the assay with CP305, with CP315, in the assay on CP325 and with CP329 was “inactive” throughout. Moreover, the Potency result in the assay on CP335 and in the assay on DIV14 was “inactive” each time.

Consider `CC(C)c1cccc(C(C)C)c1O`, for which the Potency entry in the assay on CP286, in the assay on CP305, in the assay on CP315, in the assay with CP325, in the assay with CP335 and in the assay with DFO2036 was “inactive” in each case.

On to `CCCC(C)(COC(N)=O)COC(N)=O`, for which the Potency entry with CP286, in the assay with CP297, with CP305, with CP315, in the assay with CP325 and in the assay on CP329 was “inactive” each time. In addition, the Potency result in the assay on CP335, in the assay with DFO2036 and in the assay on DIV14 was “inactive” in each case.

`Cc1nnc2n1-c1ccc(Cl)cc1C(c1ccccc1)=NC2`: the Potency result in the assay with CP286, with CP291, in the assay with CP297, with CP305, in the assay on CP315 and in the assay on CP325 was “inactive” in each case. The Potency entry in the assay on CP329, in the assay on DFO2036 and with DIV14 was “inactive” in each case.

The values above are taken from PubChem BioAssay (NCATS).
